This is a sample that favours compounds with a hit; in the whole collection about 21% have one here.
NS1 inh = qHTS Assay for Inhibitors of Influenza NS1 Protein Function; 270,000 tested, 0.4% active; Potency, µM (top dose mostly 46.1 µM), for inactives: at the top dose activity, positive = more growth; AID 2326, 2010; calls by dose curve; note: potency is the fitted concentration of half-maximal effect; actives are rising curves; nearly all actives have a fitted effect of over 50% in size
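Growth recovery, yeast-based: influenza A NS1 expressed in S. cerevisiae causes slow growth, and suppressors are detected by OD600. The parent strain without NS1 is used as positive control.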
Shiga inhibitor = A qHTS for Small Molecule Inhibitors of Shiga Toxin; Vero cells, Shiga toxin protein synthesis inhibition reporter; inhibition, % at 38.7 µM; 290,000 tested, 9.2% active; in the data active = inhibition mostly above about 28%, no sharp cut-off; inactive = mostly below about 43%; note: 0% is about no effect
Pf growth 96h = Primary qHTS for delayed death inhibitors of the malarial parasite plastid, 96 hour incubation | AID 504834, 2011 | P. falciparum luciferase reporter growth, 96 h | Potency, µM (titrated, usually from 28.7 µM), without a hit: at the top dose activity change, negative = inhibition, hits mostly inhibitors | 320,000 tested, 6.9% active; note: potency is the fitted concentration of half-maximal effect; % is set by controls: 0 for no effect and ±100 for the full control effect
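P. falciparum expressing integrated firefly luciferase, in erythrocytes at 2% hematocrit, 0.05% parasitemia, incubated with compounds 96 h at 37 C, 5% CO2. Growth inhibition read as loss of luminescence; two-generation exposure targets delayed-death apicoplast inhibitors.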
Pf growth 48h = Primary qHTS for delayed death inhibitors of the malarial parasite plastid, 48 hour incubation. P. falciparum luciferase growth in erythrocytes, 48 h. Potency, µM (series often up to 28.7 µM), inactives show at the top dose activity change, negative = inhibition, usual class: inhibitors. 310,000 tested, 5.9% active. AID 504832, 2011; note: potency is the fitted concentration of half-maximal effect; % is set by controls: 0 for no effect and ±100 for the full control effect
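Compounds are pin-transferred into medium, infected erythrocytes (2% hematocrit, 0.1% parasitemia final) are added, and plates sit one parasite generation at 37 C in 5% CO2. Detection reagent is then added and luminescence measured.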
Cycloheximide cs = Cycloheximide Counterscreen for Small Molecule Inhibitors of Shiga Toxin | cell reporter, cycloheximide protein synthesis inhibition counterscreen | 300,000 tested, 12% active | max response, % | AID 2314, 2010; in the data active = max response mostly above about 13%, no sharp cut-off; inactive = mostly below about 14%; note: read at 38.3 µM for the half of the compounds with a filed dose; 0% is about no effect
SARS PLP yeast = qHTS of Yeast-based Assay for SARS-CoV PLP; AID 485353, 2010; 330,000 tested, 0.19% active; Potency, µM (series often up to 32.9 µM), for the others: at the highest dose activity, positive = growth rescue, most hits filed as activators; S. cerevisiae expressing SARS-CoV PLpro, growth rescue; calls by dose curve; note: potency is the fitted concentration of half-maximal effect; 0% is about no effect; nearly all actives have a fitted effect of over 55% in size
Numbers without * were called inactive; ? = inconclusive; . = no result shown. Unless noted, calls come from the whole dose curve; as a rule, active = well fitted inhibition curve with a large enough effect; inconclusive = small, poorly fitted or top-dose-only effect, or another doubt; inactive = no such curve, though single readings can be large or run the other way.

SMILES | NS1 inh | Shiga inhibitor | Pf growth 96h | Pf growth 48h | Cycloheximide cs | SARS PLP yeast
C[C@@H]1CC=C[C@H]2[C@H]1C(=O)N(Cc1ccccc1)[C@H]2c1ccc(C(F)(F)F)cc1 | -77.7% | -5.0 | ? | ? | -1.2 | -15.6%
Cc1cc(N/C(=N/S(=O)(=O)c2cc(F)ccc2F)c2ccccc2)n(-c2ccccc2)n1 | -18.0% | 16.2 | 12.3% | ? | 14.7* | -5.9%
O=C1C2C(c3ccccc3)CC=CC2[C@H](c2ccc(C(F)(F)F)cc2)N1Cc1ccccc1 (some centres not stated) | -56.6% | 14.8 | ? | 3.29µM* | 7.3 | -7.7%
COC(=O)C1=C[C@@H](C(=O)OC)C2C3=C(C(=O)[C@]2(CC(C)C)NC(=O)c2ccccc2)[C@H](C)n2c(=O)n(C)c(=O)n2[C@@H]3C1 (some centres not stated) | . | -3.8 | . | . | -3.5 | .
O=C(/C=C/Nc1ccc(F)c(F)c1)c1cccs1 | -21.4% | 53.4* | 10.4µM* | 240.9% | 39.5* | 10.6%
Cc1sc2c(c1C)c(=O)n(-c1cccc(C(F)(F)F)c1)c(=O)n2CC(=O)NCc1ccco1 | 0.5% | 2.6 | -1.4% | 1.2% | -1.9 | -4.0%
O=[N+]([O-])c1ccc(NC(=S)N/C(=N/CS(=O)(=O)c2ccccc2)c2ccccc2)cc1 | 4.8% | 55.8* | ? | -29.6% | 27.9* | 6.4%
O=C1[C@H]2[C@@H](/C=C/c3ccccc3)N3C(=O)CN(Cc4ccccn4)C(=O)[C@@]3(Cc3ccccc3)[C@H]2C(=O)N1c1ccccc1 | -13.5% | -6.1 | 7.0% | -6.7% | -1.7 | -7.1%
CCOc1ccc(S(=O)(=O)N2CCOCC2)cc1NC(=O)CN1C(=O)NC(C)(c2ccc(C)cc2)C1=O (configuration not stated) | . | . | ? | 10.4µM* | . | 1.2%
CCc1cccc(NC(=O)[C@@H]2CCCN2C2=NS(=O)(=O)c3ccccc32)c1 | . | . | 0.8% | -15.4% | . | -1.1%
CCN1CCN(c2cc(C)c3cc(NC(=S)N4CCCC(C)C4)ccc3n2)CC1 (configuration not stated) | -2.5% | 61.6* | -0.9% | -25.8% | 32.7* | -6.0%
Cc1cc(C)c(S(=O)(=O)c2ccccc2)c(OC(=O)c2c(Cl)cc(Cl)cc2Cl)n1 | 17.3% | -6.9 | 14.0% | 3.7µM* | 13.5 | -10.2%
CCCCNC(=O)C(C1CCCCC1)N(CCN(C)C)C(=O)CCCN1C(=O)NC(c2ccc(-c3ccccc3)cc2)C(C(=O)OCc2ccccc2)=C1C (configuration not stated) | . | . | . | . | . | -21.0%
O=C(COC(=O)c1n[nH]c2ccccc12)Nc1cccc(S(=O)(=O)N2CCOCC2)c1 | . | 27.9 | ? | ? | 5.7 | 1.4%
O=C(COc1ccc(F)cc1Cl)Nc1ccc(N2CCOCC2)cc1N1CCOCC1 | . | . | ? | 9.28µM* | . | -4.7%
COc1cc(NC(=O)CSc2nc3[nH]ncc3c(=O)n2-c2ccc(Cl)cc2)cc(OC)c1 | 6.5% | 4.8 | -17.8% | ? | 3.4 | ?
CCc1cc2cc(C(=O)N3CCN(Cc4ccccc4)CC3)sc2s1 | -41.0% | 49.2* | -22.9% | -18.4% | 21.9* | .
CC(C)CCNC(=O)C1CCC(CNS(=O)(=O)c2ccc(Cl)cc2)CC1 (configuration not stated) | -0.8% | -7.9 | 31.4% | 0.4% | 2.1 | 1.6%
Fc1ccc(N=C2NN=C(c3cc(F)ccc3F)CS2)cc1 | -24.4% | 69.0* | ? | 0.0% | 54.2* | -55.8%
CCNc1nc(NC(C)C)nc(SCCOC(=O)c2ccccc2)n1 | -42.4% | -9.6 | 2.6% | -11.8% | -3.1 | -24.6%
Cn1c(C(=O)Nc2ccc3c(c2)OCCO3)cc2sccc21 | -56.6% | 47.4* | 0.0% | 130.5% | 35.6* | -9.2%
COc1cccc(C(=O)Nc2ccccc2N2CCCC2)c1 | ? | 13.1 | 136.3% | -20.4% | 0.7 | -2.5%
CN(c1ccccc1)S(=O)(=O)c1cccc(C(=O)OCC(=O)NCCCN2CCCC2=O)c1 | -4.5% | -13.0 | ? | -10.9% | 6.8 | 0.5%
O=C(Cc1ccc(Br)c2ccccc12)N/N=C/c1ccccn1 | . | 14.1 | 48.0% | ? | -4.3 | -27.1%
COc1ccc2[nH]c(=O)c(CN(CC3CCCO3)S(=O)(=O)c3ccccc3F)cc2c1 (configuration not stated) | -11.7% | 26.8 | 16.6% | -4.9% | -3.0 | -0.2%
CN1C2C=C3C(C#N)=C(N)C(C#N)(C#N)C(c4ccc(Br)cc4)C3C1CC2 (configuration not stated) | 22.8% | -5.0 | 8.28µM* | 9.28µM* | -4.3 | 3.7%
COc1cc(CC(NC(C)=O)C(=O)NC2CCN(S(=O)(=O)c3ccc(NC(C)=O)cc3)CC2)cc(OC)c1 (configuration not stated) | -0.7% | -1.7 | 21.1% | -12.3% | -2.2 | -0.6%

Screening data (PubChem BioAssay)
